# Assay results from PubChem BioAssay (NCI).
# This is part of a sample that, as a whole, favours compounds with a hit. Of some 79,000 tested, about 15% had one in any assay. Values without a mark were called inactive. Calls of active or inactive are those of the source. Cut-off read from the data, not from the text of the source: active = growth inhibition above about 70%; inactive = the rest.
# How the values were obtained:
# [1] = NCI Yeast Anticancer Drug Screen. Data for the rad52 strain (AID 147);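 note: 0% = growth of vehicle-treated control cultures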; conditions: S. cerevisiae rad52 mutant growth inhibition, active compounds read high
# In short: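 Inhibition of yeast growth, referenced to vehicle controls, was the measured output for a strain with defective DNA damage repair.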
# [2] = NCI Yeast Anticancer Drug Screen. Data for the wt1 strain (AID 149);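 note: 0% = growth of vehicle-treated wt1 cultures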; conditions: S. cerevisiae wt1 strain (SPY 50644) growth inhibition, active compounds read high
# In short: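 wt1 yeast, compound-treated; % growth inhibition vs vehicle control.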
# [3] = NCI Yeast Anticancer Drug Screen. Data for the rad50EPP+ strain (AID 151);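 note: 0% = growth of vehicle-treated control cultures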; conditions: S. cerevisiae rad50 mutant strain, active compounds read high
# In short: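 Genetically defined yeast (rad50EPP+, DNA damage repair alteration) is grown with compound, and inhibition of growth is expressed relative to vehicle-treated controls.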
# [4] = NCI Yeast Anticancer Drug Screen. Data for the mgt1 strain (AID 153); conditions: S. cerevisiae mgt1 mutant growth inhibition, active compounds read high
# In short: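 In the mgt1 strain, test compounds were added and growth inhibition was determined relative to vehicle-treated controls.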
# [5] = NCI Yeast Anticancer Drug Screen. Data for the rad50 strain (AID 155);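 note: 0% = growth of vehicle-only cultures of the same strain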; conditions: S. cerevisiae rad50 strain growth inhibition, active compounds read high
# In short: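 Genetically altered yeast (DNA repair pathway); compound treatment; growth inhibition vs vehicle ctrl.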
# [6] = NCI Yeast Anticancer Drug Screen. Data for the mec2-1 strain (AID 157); conditions: S. cerevisiae mec2-1 strain, active compounds read high
# In short: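 Each compound was tested on mec2-1 yeast, a strain altered in DNA damage repair or cell cycle control. Growth inhibition is reported relative to vehicle.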
# [7] = NCI Yeast Anticancer Drug Screen. Data for the sgs1 mgt1 strain (AID 161);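 note: 0% = growth of cultures given vehicle only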; conditions: S. cerevisiae sgs1 mgt1 strain, active compounds read high
# In short: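 Genetically altered yeast, compound exposure, growth inhibition relative to vehicle.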
# [8] = NCI Yeast Anticancer Drug Screen. Data for the CLN2oe strain (AID 163);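 note: 0% = growth of vehicle-only control cultures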; conditions: S. cerevisiae CLN2oe strain, active compounds read high
# In short: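 First, the altered yeast strain was treated with each compound; second, its growth was measured; finally, inhibition was derived by comparison with vehicle controls.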
# [9] = NCI Yeast Anticancer Drug Screen. Data for the cln2 rad14 strain (AID 165);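 note: 0% = growth equal to vehicle treated cultures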; conditions: S. cerevisiae cln2 rad14 strain, active compounds read high
# In short: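 Test compounds were added to cln2 rad14 yeast cultures; inhibition of growth was then determined by comparison with vehicle treatment.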
# [10] = NCI Yeast Anticancer Drug Screen. Data for the bub3 strain (AID 167); conditions: S. cerevisiae bub3 mutant strain, active compounds read high
# In short: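 Yeast carrying a defined mutation is treated with each compound, and growth is compared with that of vehicle-exposed cells to give inhibition.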
# [11] = NCI Yeast Anticancer Drug Screen. Data for the wt2 strain (AID 169);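 note: 0% = growth of vehicle-treated yeast cultures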; conditions: S. cerevisiae wt2 strain growth inhibition, active compounds read high
# In short: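 The panel's yeast strains carry defined changes in DNA repair or cell cycle genes. Each strain is grown with compound, and growth loss is scored relative to vehicle.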
# [12] = NCI Yeast Anticancer Drug Screen. Data for the mlh1 strain (AID 171);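 note: 0% = growth of vehicle-treated control cultures of the same strain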; conditions: S. cerevisiae mlh1 strain growth inhibition, active compounds read high
# In short: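 Inhibition values reflect reduced yeast growth in the presence of compound, referenced to vehicle controls, using a strain chosen for its alteration in DNA repair or cell cycle control.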
# [13] = NCI Yeast Anticancer Drug Screen. Data for the sgs1 strain (AID 173);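 note: 0% = growth of vehicle-only control cultures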; conditions: S. cerevisiae sgs1 mutant, active compounds read high
# In short: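 Vehicle-treated cultures served as reference for growth inhibition of a yeast strain altered in DNA damage repair or cell cycle control after compound exposure.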
# [14] = NCI Yeast Anticancer Drug Screen. Data for the mlh1 rad18 strain (AID 175); conditions: S. cerevisiae mlh1 rad18 strain growth inhibition, active compounds read high
# In short: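 Inhibition values reflect reduced growth of mutant yeast versus vehicle-treated controls following compound exposure; the mutations affect DNA damage repair.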
# [15] = NCI Yeast Anticancer Drug Screen. Data for the rad18 strain (AID 177); conditions: S. cerevisiae rad18 mutant growth inhibition, active compounds read high
# In short: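 Steps: expose repair-mutant yeast to compound; measure growth; express as inhibition relative to vehicle control.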
# [16] = at 5.0 µM (retest, dose inferred, filed as 0.5)
# [17] = at 50.0 µM (retest, dose inferred, filed as 5.0)
smiles,measurement,setting,value
CN(C)CCCCN1c2ccccc2Sc2ccc(N=[N+]=[N-])cc21,growth inhibition,[1]; at 1.2 µM,29%
same,growth inhibition,[1]; at 3.7 µM,37%
same,growth inhibition,[1]; at 11.0 µM,45%
same,growth inhibition,[1]; at 33.0 µM,49%
same,growth inhibition,[1]; at 100.0 µM,99% (active)
same,growth inhibition,[2]; at 1.2 µM,23%
same,growth inhibition,[2]; at 3.7 µM,36%
same,growth inhibition,[2]; at 11.0 µM,36%
same,growth inhibition,[2]; at 33.0 µM,47%
same,growth inhibition,[2]; at 100.0 µM,99% (active)
same,growth inhibition,[3]; at 1.2 µM,24%
same,growth inhibition,[3]; at 3.7 µM,20%
same,growth inhibition,[3]; at 11.0 µM,23%
same,growth inhibition,[3]; at 33.0 µM,23%
same,growth inhibition,[3]; at 100.0 µM,80% (active)
same,growth inhibition,[4]; at 1.2 µM,19%
same,growth inhibition,[4]; at 3.7 µM,20%
same,growth inhibition,[4]; at 11.0 µM,31%
same,growth inhibition,[4]; at 33.0 µM,51%
same,growth inhibition,[4]; at 100.0 µM,99% (active)
same,growth inhibition,[5]; at 1.2 µM,6%
same,growth inhibition,[5]; at 3.7 µM,20%
same,growth inhibition,[5]; [16],91% (active)
same,growth inhibition,[5]; at 11.0 µM,15%
same,growth inhibition,[5]; at 33.0 µM,47%
same,growth inhibition,[5]; [17],99% (active)
same,growth inhibition,[5]; at 50.0 µM,84.2% (active)
same,growth inhibition,[5]; at 100.0 µM,98% (active)
same,growth inhibition,[6]; at 1.2 µM,33%
same,growth inhibition,[6]; at 3.7 µM,31%
same,growth inhibition,[6]; [16],33%
same,growth inhibition,[6]; at 11.0 µM,36%
same,growth inhibition,[6]; at 33.0 µM,42%
same,growth inhibition,[6]; [17],99% (active)
same,growth inhibition,[6]; at 50.0 µM,79.2% (active)
same,growth inhibition,[6]; at 100.0 µM,99% (active)
same,growth inhibition,[7]; [16],-16%
same,growth inhibition,[7]; [17],99% (active)
same,growth inhibition,[7]; at 50.0 µM,90.5% (active)
same,growth inhibition,[8]; at 1.2 µM,19%
same,growth inhibition,[8]; at 3.7 µM,18%
same,growth inhibition,[8]; at 11.0 µM,24%
same,growth inhibition,[8]; at 33.0 µM,39%
same,growth inhibition,[8]; at 100.0 µM,98% (active)
same,growth inhibition,[9]; [16],8%
same,growth inhibition,[9]; [17],99% (active)
same,growth inhibition,[9]; at 50.0 µM,89.5% (active)
same,growth inhibition,[10]; at 1.2 µM,-8%
same,growth inhibition,[10]; at 3.7 µM,-10%
same,growth inhibition,[10]; [16],4%
same,growth inhibition,[10]; at 11.0 µM,-14%
same,growth inhibition,[10]; at 33.0 µM,14%
same,growth inhibition,[10]; [17],98% (active)
same,growth inhibition,[10]; at 50.0 µM,72% (active)
same,growth inhibition,[10]; at 100.0 µM,98% (active)
same,growth inhibition,[11]; at 1.2 µM,-8%
same,growth inhibition,[11]; at 3.7 µM,-15%
same,growth inhibition,[11]; at 11.0 µM,-14%
same,growth inhibition,[11]; at 33.0 µM,46%
same,growth inhibition,[11]; at 100.0 µM,99% (active)
same,growth inhibition,[12]; at 1.2 µM,32%
same,growth inhibition,[12]; at 3.7 µM,31%
same,growth inhibition,[12]; at 11.0 µM,35%
same,growth inhibition,[12]; at 33.0 µM,57%
same,growth inhibition,[12]; at 100.0 µM,99% (active)
same,growth inhibition,[13]; at 1.2 µM,10%
same,growth inhibition,[13]; at 3.7 µM,42%
same,growth inhibition,[13]; at 11.0 µM,43%
same,growth inhibition,[13]; at 33.0 µM,67%
same,growth inhibition,[13]; at 100.0 µM,99% (active)
same,growth inhibition,[14]; [16],23%
same,growth inhibition,[14]; [17],99% (active)
same,growth inhibition,[14]; at 50.0 µM,91.5% (active)
same,growth inhibition,[15]; at 1.2 µM,10%
same,growth inhibition,[15]; at 3.7 µM,14%
same,growth inhibition,[15]; at 11.0 µM,24%
same,growth inhibition,[15]; at 33.0 µM,57%
same,growth inhibition,[15]; at 100.0 µM,99% (active)
Cc1ccc(Cl)cc1NC(=O)OCCN(C)C(=O)Nc1cc(Cl)ccc1C,growth inhibition,[1]; at 1.2 µM,7%
same,growth inhibition,[1]; at 3.7 µM,-12%
same,growth inhibition,[1]; at 11.0 µM,-36%
same,growth inhibition,[1]; at 33.0 µM,-21%
same,growth inhibition,[1]; at 100.0 µM,-1%
same,growth inhibition,[2]; at 1.2 µM,-30%
same,growth inhibition,[2]; at 3.7 µM,-35%
same,growth inhibition,[2]; at 11.0 µM,-38%
same,growth inhibition,[2]; at 33.0 µM,-30%
same,growth inhibition,[2]; at 100.0 µM,34%
same,growth inhibition,[3]; at 1.2 µM,-26%
same,growth inhibition,[3]; at 3.7 µM,-20%
same,growth inhibition,[3]; at 11.0 µM,-14%
same,growth inhibition,[3]; at 33.0 µM,-6%
same,growth inhibition,[3]; at 100.0 µM,-11%
same,growth inhibition,[4]; at 1.2 µM,-29%
same,growth inhibition,[4]; at 3.7 µM,-28%
same,growth inhibition,[4]; at 11.0 µM,-29%
same,growth inhibition,[4]; at 33.0 µM,-24%
same,growth inhibition,[4]; at 100.0 µM,2%
same,growth inhibition,[5]; at 1.2 µM,-26%
same,growth inhibition,[5]; at 3.7 µM,-34%
same,growth inhibition,[5]; [16],57%
same,growth inhibition,[5]; at 11.0 µM,-35%
same,growth inhibition,[5]; at 33.0 µM,-31%
same,growth inhibition,[5]; [17],95% (active)
same,growth inhibition,[5]; at 50.0 µM,86% (active)
same,growth inhibition,[5]; at 100.0 µM,19%
same,growth inhibition,[6]; at 1.2 µM,-28%
same,growth inhibition,[6]; at 3.7 µM,-34%
same,growth inhibition,[6]; [16],57%
same,growth inhibition,[6]; at 11.0 µM,-36%
same,growth inhibition,[6]; at 33.0 µM,-31%
same,growth inhibition,[6]; [17],93% (active)
same,growth inhibition,[6]; at 50.0 µM,61%
same,growth inhibition,[6]; at 100.0 µM,-21%
same,growth inhibition,[7]; [16],-29%
same,growth inhibition,[7]; [17],32%
same,growth inhibition,[7]; at 50.0 µM,37.6%
same,growth inhibition,[8]; at 1.2 µM,-48%
same,growth inhibition,[8]; at 3.7 µM,-28%
same,growth inhibition,[8]; at 11.0 µM,-48%
same,growth inhibition,[8]; at 33.0 µM,-33%
same,growth inhibition,[8]; at 100.0 µM,-26%
same,growth inhibition,[9]; [16],17%
same,growth inhibition,[9]; [17],75% (active)
same,growth inhibition,[9]; at 50.0 µM,85.1% (active)
same,growth inhibition,[10]; at 1.2 µM,-39%
same,growth inhibition,[10]; at 3.7 µM,-39%
same,growth inhibition,[10]; [16],13%
same,growth inhibition,[10]; at 11.0 µM,-42%
same,growth inhibition,[10]; at 33.0 µM,-36%
same,growth inhibition,[10]; [17],56%
same,growth inhibition,[10]; at 50.0 µM,46.9%
same,growth inhibition,[10]; at 100.0 µM,13%
same,growth inhibition,[11]; at 1.2 µM,-37%
same,growth inhibition,[11]; at 3.7 µM,-27%
same,growth inhibition,[11]; at 11.0 µM,-23%
same,growth inhibition,[11]; at 33.0 µM,-8%
same,growth inhibition,[11]; at 100.0 µM,6%
